Sampled rows, rich in hits. Any-hit rate of the full collection: about 21%.
CHX counter: counter-screen hit for Shiga toxin inhibitors, cycloheximide; cell reporter, cycloheximide protein synthesis inhibition counterscreen; max response, %; 300,000 tested, 12% active; in the data active = max response mostly above about 13%, no sharp cut-off; inactive = mostly below about 14%; also: read at 38.3 µM for the half of the compounds with a filed dose
Shiga inhibitor: Shiga toxin inhibition. Vero cells, Shiga toxin protein synthesis inhibition reporter. inhibition, % at 38.7 µM. 290,000 tested, 9.2% active. AID 2315; in the data active = inhibition mostly above about 28%, no sharp cut-off; inactive = mostly below about 43%
Pf growth 96h: inhibits malaria parasite growth, 96 h. P. falciparum luciferase reporter growth, 96 h. Potency, µM (doses to about 28.7 µM), most hits filed as inhibitors. 320,000 tested, 6.9% active. AID 504834
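Readout is luminescence from an integrated firefly luciferase in P. falciparum. Red cells, 2% hematocrit and 0.05% parasitemia final, were cultured with compound through two parasite generations (96 hours) at 37 C, 5% CO2.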
Pf growth 48h: inhibits P. falciparum growth in the first generation, 48 h; P. falciparum luciferase growth in erythrocytes, 48 h; Potency, µM (series often up to 28.7 µM), most hits filed as inhibitors; 310,000 tested, 5.9% active; AID 504832
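Erythrocytes infected with P. falciparum carrying an integrated firefly luciferase reporter (2% hematocrit, 0.1% parasitemia final) were exposed to compounds in RPMI 1640 with 0.5% Albumax at 37 C, 5% CO2. Growth inhibition was scored as reduced luminescence.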
Numbers stand for hits; - = inactive; ? = inconclusive; . = not tested or not shown; + = active, no number; [ ] = remark or other dose. Unless noted, calls follow the shape of the dose curve; as a rule, active = well fitted inhibition curve with a large enough effect; inconclusive = small, poorly fitted or top-dose-only effect, or another doubt; inactive = no such curve, though single readings can be large or run the other way.

SMILES	CHX counter	Shiga inhibitor	Pf growth 96h	Pf growth 48h
CCOc1ccccc1N1CCN(C2=C(NS(=O)(=O)c3cccs3)C(=O)c3ccccc3C2=O)CC1	-	-	.	10µM
COCCCn1c(SCC(=O)NC2CCCCC2)nnc1-c1ccco1	-	-	2.3µM	-
Cc1ccc(N=C(c2cccs2)N2CCOCC2)cc1	15	59	.	-
O=C(N/N=C/c1ccco1)c1cc2ccccc2o1	42	59	-	-
Nc1ccc2nc(CCCCc3nc4ccccc4[nH]3)[nH]c2c1	-	-	?	?
C=CCN1C(=O)c2ccc(C(=O)NCCc3ccc(OC)c(OC)c3)cc2C1=O	-	-	?	-
CC(C)(C)NC(=O)COC(=O)c1ccccc1NC(=O)c1ccco1	-	-	-	-
C=CC[n+]1c(C)csc1Nc1ccc(C)cc1	24.2	-	-	-
CCCc1[nH]nc2c1C(c1ccc(OCCN3CCOCC3)c(OC)c1)C(C#N)=C(N)O2 (stereo not drawn)	49	54	-	-
Cc1oc(-c2ccc(Cl)cc2)cc1C(=O)/C(C#N)=C/Nc1ccccc1	-	-	-	?
COc1cc(OC)c(S(=O)(=O)Nc2ccccc2N2CCCCC2)cc1NC(C)=O	-	-	9.3µM	9.3µM
NC(=O)c1ccc(N=Cc2ccc([N+](=O)[O-])s2)cc1	-	-	-	-
C=C(C)COc1ccc2c(C)c(CC(=O)OC)c(=O)oc2c1C	47.1	+	-	?
COc1ccc(NC(=S)N2CCC(c3ccccc3)C2)cc1 (stereo not drawn)	40.0	83.7	-	-[0.00184 µM]
COc1ccc([C@]23Cc4cc(C#N)ccc4[C@H](O2)c2c(cc(C)n(Cc4ccccc4)c2=O)O3)cc1	-	-	-[5.75 µM]	1.9µM
Cc1onc(-c2ccccc2Cl)c1C(=O)OCC(=O)c1c(N)n(C)c(=O)n(C)c1=O	-	-	-	?
CCN1C(Nc2ccccc2)=NC[C@@H]1Cc1ccccc1	-	-	-	?
Cc1ccsc1/C=N\Nc1cn[nH]c(=O)c1Cl	31	-	-	-
COc1ccc(Nc2nc(N)c(C(=O)c3ccc(F)cc3)s2)cc1	-	-	?	?
COc1cccc(-c2nnc(-c3ccc(C(F)(F)F)cc3)o2)c1OC	21	-	-	-
O=C(Nc1ccc(C(=O)N2CCN(c3ccccc3)CC2)cc1)C1=CSCCO1	-	-	-	-
CCCn1c(-c2ccc(OC)cc2)nc2nc3ccccc3nc21	-	-	3.7µM	-
CC(=O)Nc1ccc(Sc2ncccc2C(=O)Nc2ccc(F)cc2)cn1	-	-	6.6µM	13µM
O=S(=O)(c1ccc(Cl)cc1)c1cc(Cl)c(Cl)cc1Cl	-	-	.	.
O=C(CN1C(=O)NC2(CCc3ccccc32)C1=O)Nc1ccccc1C(F)(F)F (stereo not drawn)	.	.	?	-
SMILES	CHX counter	Shiga inhibitor	Pf growth 96h	Pf growth 48h
COc1ccc(N2CCN(C(=O)C3COc4ccccc4O3)CC2)cc1 (stereo not drawn)	-	-	.	-
COc1ccc(Br)cc1C(=O)Nc1cccc2ncccc12	-	-	-	-
CCOC(=O)C1CCCN(S(=O)(=O)c2ccc(Cl)nc2)C1 (stereo not drawn)	.	.	-	?
Cc1cc(C(=O)CCC(=O)N(C)CC(=O)Nc2ccc(OC(F)(F)F)cc2)c(C)s1	.	.	-	?
C(=N\Nc1nccc(-c2cccnc2)n1)/c1ccccc1	55.7	88.6	-	?
CCN(c1cc(C)cc(C)c1)S(=O)(=O)c1nnc(NC(=O)C(C)C)s1	-	-	?	?
CCC(Cc1ccccc1)NC(=O)c1ccc2nc(N3CCOCC3)sc2c1 (stereo not drawn)	-	-	-	-
CCNC(=O)CN1C(=O)NC(Cc2ccccc2)(Cc2ccccc2)C1=O	-	-	-	?
COc1cc(/C=N/N2C(C)CCCC2C)cc(Br)c1O (stereo not drawn)	-	-	-	-
O=C(Nc1ccccc1C(=O)OCC(=O)c1c[nH]c2ccccc12)c1ccco1	57	82	?	-
O=C(c1ccco1)N1N=C(c2ccco2)CC1c1ccc(Cl)cc1Cl (stereo not drawn)	.	.	4.1µM	8.3µM
O=C(/C=C/c1ccoc1)c1ccccc1O	44	97	-	-
COc1cc(C(CC(=O)O)n2cnnn2)ccc1OC(C)C (stereo not drawn)	-	-	-	-
CN(C)S(=O)(=O)c1ccc(C(=O)Nc2ccccc2F)cc1	-	-	.	-
COc1ccc(NC(=O)NCCc2cccc(Cl)c2)cc1OC	34	-	-	?
Cc1cc(C(=O)N2CCCc3ccccc32)ccc1[N+](=O)[O-]	-	-	-	-
O=c1[nH]c(CSc2cccc[n+]2[O-])nc2ccccc12	-	-	?	13µM
O=C(c1ccco1)N1CCN(S(=O)(=O)c2cccc([N+](=O)[O-])c2)CC1	-	-	?	-
CCN(CC)S(=O)(=O)c1ccc(C(=O)Nc2ccc(OCC(=O)N3CCOCC3)cc2)cc1	-	-	0.37µM	?
O=C(Nc1nc2cc3c(cc2s1)OCO3)C1CC1	24	81	-	-
Cc1ccc(OCCC(=O)OCC(=O)N2CCN(S(=O)(=O)c3ccc(C)cc3)CC2)cc1	.	.	-	-
O=C(c1nc2ccccn2c1CNCCn1ccc2ccccc21)N1CCOCC1	-	-	?	?
OCCn1c(CSc2nc3ccccc3n2CCO)nc2ccccc21	-	-	?	-
O=C(COc1ccc2ccc(=O)oc2c1)c1ccccc1	23	-	-	-
CCOC(=O)c1sc(NC(=O)CSc2nnc(-c3ccc(OC)cc3)n2CCOC)nc1C	-	-	13µM	?
SMILES	CHX counter	Shiga inhibitor	Pf growth 96h	Pf growth 48h
CCN1CCN(c2nc(S(=O)(=O)c3ccc(C)cc3)c(Cl)s2)CC1	-	-	?	?
CCOC(=O)CNC(=O)COc1coc(CN2CCN(Cc3ccccc3)CC2)cc1=O	-	-	?	-
FC(F)Sc1ccc(NC(=S)NC2CCC(NC(=S)Nc3ccc(SC(F)F)cc3)CC2)cc1 (stereo not drawn)	-	-	.	?
COc1ccc(N/C=C2/Sc3ccccc3NC2=O)cc1	44.2	87.9	-	-
COc1cc(/C=N/NC(=O)C(=O)N2CCCCCC2)ccc1O	-	-	-	?
O=C(CNC(=O)c1ccccc1Br)N/N=C/c1cc(Br)ccc1O	-	-	-	?
Cc1ccccc1-c1ccc(Nc2ccc(N3CCOCC3)cc2)nn1	29.4	-	-	?
CC1(c2ccccc2)NC(=O)N(CC(=O)NCC2CCCO2)C1=O (stereo not drawn)	.	.	-	-
CC(=O)c1cccc(N(CC(=O)Nc2ccccc2C(=O)N2CCCC2)S(C)(=O)=O)c1	-	-	-	-
O=C(CSc1nc2ccccc2[nH]1)c1c[nH]c2ccccc12	29	72	-	-
CN(c1ccccc1)S(=O)(=O)c1ccc(C(=O)Nc2nnc(C3CC3)o2)cc1	-	-	5.22µM	11.7µM
OCC[C@@H]1C[C@H](O)[C@@H](O)[C@]2(CCCc3ccccc3O2)O1	-	-	-	-
